Data taken from PubChem BioAssay (NCI).
Compounds without any hit were thinned out: in the full panel of roughly 79,000, 15% have a hit. Activity calls are given as the source filed them. No stated cut-off is given here; in the data, active means growth inhibition above about 70%; inactive means the rest.

What was measured:
[1] = NCI Yeast Anticancer Drug Screen. Data for the rad50 strain (AID 155);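 further: 0% = growth of vehicle-only cultures of the same strain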; conditions: S. cerevisiae rad50 strain growth inhibition, active compounds read high
Method in brief: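 DNA repair mutant yeast, compound exposure, growth read-out; inhibition is taken relative to vehicle.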

[2] = NCI Yeast Anticancer Drug Screen. Data for the mec2-1 strain (AID 157); conditions: S. cerevisiae mec2-1 strain, active compounds read high
Method in brief: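 Each compound was tested on mec2-1 yeast, a strain altered in DNA damage repair or cell cycle control. Growth inhibition is reported relative to vehicle.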

[3] = NCI Yeast Anticancer Drug Screen. Data for the sgs1 mgt1 strain (AID 161);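 further: 0% = growth of cultures given vehicle only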; conditions: S. cerevisiae sgs1 mgt1 strain, active compounds read high
Method in brief: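 Mutant yeast exposed to compound; growth scored against vehicle-only wells.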

[4] = NCI Yeast Anticancer Drug Screen. Data for the cln2 rad14 strain (AID 165);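 further: 0% = growth equal to vehicle treated cultures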; conditions: S. cerevisiae cln2 rad14 strain, active compounds read high
Method in brief: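 Test compounds were added to cln2 rad14 yeast cultures; inhibition of growth was then determined by comparison with vehicle treatment.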

[5] = NCI Yeast Anticancer Drug Screen. Data for the bub3 strain (AID 167); conditions: S. cerevisiae bub3 mutant strain, active compounds read high
Method in brief: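 In this screen, a yeast mutant lacking normal mitotic checkpoint function is challenged with compound. Relative growth versus vehicle gives the inhibition value.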

[6] = NCI Yeast Anticancer Drug Screen. Data for the mlh1 rad18 strain (AID 175); conditions: S. cerevisiae mlh1 rad18 strain growth inhibition, active compounds read high
Method in brief: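 Inhibition values reflect reduced growth of mutant yeast versus vehicle-treated controls following compound exposure; the mutations affect DNA damage repair.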

[7] = at 5.0 µM (retest, dose inferred, filed as 0.5)
[8] = at 50.0 µM (retest, dose inferred, filed as 5.0)

Measured: growth inhibition

CS(=O)(=O)OCCN(CCOS(C)(=O)=O)c1ccc(C=Nc2ccc(-c3cnc(-c4ccc(Cl)cc4)s3)cc2)c(Cl)c1
inactive: [1]; [7] 1% | [2]; [7] -3% | [3]; [7] 3% | [4]; [7] -6% | [5]; [7] 3% | [6]; [7] 0%
active: [1]; [8] 84% | [1]; at 50.0 µM 90% | [2]; [8] 91% | [2]; at 50.0 µM 95% | [3]; [8] 90% | [3]; at 50.0 µM 93.8% | [4]; [8] 90% | [4]; at 50.0 µM 90.5% | [5]; [8] 92% | [5]; at 50.0 µM 92.3% | [6]; [8] 89% | [6]; at 50.0 µM 92.3%

COC(OC)C1C2C3C=CC(C4C(=O)OC(=O)C34)C12 (configuration not stated)
inactive: [1]; [7] -5% | [1]; [8] 0% | [2]; [7] -16% | [2]; [8] -4% | [3]; [7] -15% | [3]; [8] -13% | [3]; at 50.0 µM 29.4% | [4]; [7] -2% | [4]; [8] -5% | [5]; [7] 0% | [5]; [8] 14% | [6]; [7] 6% | [6]; [8] 2%
active: [1]; at 50.0 µM 76.5% | [2]; at 50.0 µM 98.4% | [4]; at 50.0 µM 98.3% | [5]; at 50.0 µM 97.2% | [6]; at 50.0 µM 98.6%

COc1cc(/C=C/C(=O)Sc2ccccc2)cc(OC)c1O
active: [1]; at 50.0 µM 74.7% | [4]; at 50.0 µM 75.7% | [5]; [8] 70%
inactive: [1]; [7] 1% | [1]; [8] 47% | [2]; [7] 0% | [2]; [8] 58% | [2]; at 50.0 µM 58.6% | [3]; [7] -3% | [3]; [8] 60% | [3]; at 50.0 µM 59.2% | [4]; [7] 2% | [4]; [8] 38% | [5]; [7] 2% | [5]; at 50.0 µM 51% | [6]; [7] -2% | [6]; [8] 58% | [6]; at 50.0 µM 50.6%

O=C1C(C(O)(C(F)(F)Cl)C(F)(F)Cl)CCC1C(O)(C(F)(F)Cl)C(F)(F)Cl (configuration not stated)
active: [1]; [7] 92% | [1]; [8] 99% | [1]; at 50.0 µM 99.8% | [2]; [7] 95% | [2]; [8] 100% | [2]; at 50.0 µM 99.5% | [3]; [7] 95% | [3]; [8] 99% | [3]; at 50.0 µM 99.8% | [4]; [7] 94% | [4]; [8] 99% | [4]; at 50.0 µM 99.4% | [5]; [7] 78% | [5]; [8] 99% | [5]; at 50.0 µM 98.1% | [6]; [7] 95% | [6]; [8] 99% | [6]; at 50.0 µM 99.5%

Nc1nc(Cc2ccccc2)nc(Cc2ccccc2)c1-c1ccccc1
active: [1]; [8] 97% | [1]; at 50.0 µM 96.4% | [2]; [8] 98% | [2]; at 50.0 µM 96.5% | [3]; [8] 98% | [3]; at 50.0 µM 96.8% | [4]; [8] 95% | [4]; at 50.0 µM 94.1% | [5]; [8] 98% | [5]; at 50.0 µM 96% | [6]; [8] 97% | [6]; at 50.0 µM 95.6%
inactive: [1]; [7] 25% | [2]; [7] -2% | [3]; [7] 6% | [4]; [7] 4% | [5]; [7] 15% | [6]; [7] 4%

CC(C)SC(=S)Nc1cc(Cl)c(Cl)cc1Cl
inactive: [1]; [7] 7% | [2]; [7] 6% | [3]; [7] 10% | [4]; [7] -14% | [5]; [7] -4% | [5]; [8] 49% | [6]; [7] 1%
active: [1]; [8] 85% | [1]; at 50.0 µM 99.5% | [2]; [8] 86% | [2]; at 50.0 µM 99.5% | [3]; [8] 98% | [3]; at 50.0 µM 99.5% | [4]; [8] 91% | [4]; at 50.0 µM 99.3% | [5]; at 50.0 µM 98.9% | [6]; [8] 92% | [6]; at 50.0 µM 99.3%

COC(CO)(OC)c1ccccc1
inactive: [1]; [7] -163% | [1]; [8] -65% | [1]; at 50.0 µM -0.65% | [2]; [7] -50% | [2]; [8] -50% | [2]; at 50.0 µM -2.9% | [3]; [7] -66% | [3]; [8] -49% | [3]; at 50.0 µM -9% | [4]; [7] -63% | [4]; [8] -70% | [4]; at 50.0 µM 25.6% | [5]; [7] -70% | [5]; [8] -71% | [5]; at 50.0 µM -29.1% | [6]; [7] -128% | [6]; [8] -130% | [6]; at 50.0 µM 3.5%

CC(C)=CCC/C(C)=C/CC/C(C)=C/CSc1ccccc1C(=O)O
inactive: [1]; [7] 22% | [1]; [8] 17% | [2]; [7] 10% | [2]; [8] 14% | [3]; [7] 14% | [3]; [8] 10% | [3]; at 50.0 µM 54.5% | [4]; [7] 8% | [4]; [8] 20% | [4]; at 50.0 µM 10.2% | [5]; [7] 18% | [5]; [8] 19% | [5]; at 50.0 µM 62.2% | [6]; [7] 22% | [6]; [8] 18% | [6]; at 50.0 µM 41.5%
active: [1]; at 50.0 µM 76.3% | [2]; at 50.0 µM 75.8%

CN(C)CC1CCCCCCCCCCCCC(CN(C)C)C1=O (configuration not stated)
active: [1]; at 50.0 µM 83.7% | [2]; at 50.0 µM 77.8% | [3]; at 50.0 µM 95.5% | [4]; at 50.0 µM 72.2% | [5]; at 50.0 µM 88% | [6]; [8] 87%
inactive: [1]; [7] -18% | [1]; [8] 42% | [2]; [7] -6% | [2]; [8] 22% | [3]; [7] -15% | [3]; [8] 57% | [4]; [7] -23% | [4]; [8] 20% | [5]; [7] -15% | [5]; [8] 46% | [6]; [7] -13% | [6]; at 50.0 µM 39%
